Measured values from the supplement of paper PMC6522484.
± gives the standard deviation of the averaged measurements.

Legend:
DLD1 [1] = assay: cell viability (CellTiter-Glo) relative to plate median (fraction of plate median); higher = more viable cells; conditions: 5 µM; treatment time 24 h; reporter: 7TFP
In short: (§1)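 After seeding in 384-well plates, colorectal cancer cell lines carrying stable lentiviral TCF/Wnt firefly luciferase reporters (7TFP or TCF4/Wnt) were left 24 h. Library compounds were then added at a final 5 µM for 24 h. A Tecan F500 reader measured firefly luciferase or CellTiterGlo luminescence on parallel plates, with each well normalised to the plate median by webcellHTS2 (additive, no log transformation), and two independent replicates averaged.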

HCT116 = assay: as above; conditions: 5 µM; treatment time 24 h; reporter: TCF4/Wnt
In short: as §1

SW480 [2] = assay: as above; conditions: 5 µM; treatment time 24 h; reporter: 7TFP
In short: as §1

DLD1 [3] = assay: TCF/Wnt firefly luciferase reporter signal relative to plate median (fraction of plate median); higher = higher Wnt reporter signal; conditions: 5 µM; treatment time 24 h; reporter: 7TFP
In short: as §1

SW480 [4] = assay: as above; conditions: 5 µM; treatment time 24 h; reporter: 7TFP
In short: as §1

SMILES	cell viability (DLD1 [1])	cell viability (HCT116)	cell viability (SW480 [2])	TCF/Wnt firefly luciferase reporter signal (DLD1 [3])	TCF/Wnt firefly luciferase reporter signal (SW480 [4])
C[C@H]1[C@H](C)CC[C@]2(C(=O)O)CC[C@]3(C)C(=CC[C@@H]4[C@@]5(C)C[C@@H](O)[C@H](O)[C@@](C)(CO)[C@@H]5CC[C@]43C)[C@H]12	1.04 ± 0.072	1.1 ± 0.15	1.1 ± 0.021	0.974 ± 0.093	1.05 ± 0.035
O=c1cc(-c2ccc(O)cc2)oc2ccc(O)cc12	1.11 ± 0.11	1.1 ± 0.099	1.035 ± 0.0071	1.03 ± 0.11	1.125 ± 0.0071
CCCOc1ccccc1-c1nc2[nH]nnc2c(=O)[nH]1	0.985 ± 0.035	0.973 ± 0.14	0.909 ± 0.058	1.01 ± 0.064	0.951 ± 0.084
CC1Cc2ccccc2N1NC(=O)c1ccc(Cl)c(S(N)(=O)=O)c1 (stereo not given)	1.01 ± 0.069	1.1 ± 0.028	1 ± 0.013	0.967 ± 0.13	1.055 ± 0.0071
COc1ccc(-c2coc3cc(OC(C)=O)cc(OC(C)=O)c3c2=O)cc1	1.01 ± 0.023	0.994 ± 0.079	0.976 ± 0.0057	1.34 ± 0.3	1.23 ± 0.16
OC[C@H]1O[C@@](CO)(O[C@H]2O[C@H](CO)[C@@H](O)[C@H](O)[C@H]2O)[C@@H](O[C@H]2O[C@H](CO)[C@@H](O)[C@H](O)[C@H]2O)[C@@H]1O	1.01 ± 0.047	1.05 ± 0.014	1 ± 0.025	0.9905 ± 0.0078	0.989 ± 0.073
CC[C@H](C)C(=O)O[C@H]1C[C@@H](C)C=C2C=C[C@H](C)[C@H](CC[C@@H]3C[C@@H](O)CC(=O)O3)[C@H]21	1.02 ± 0.086	1.06 ± 0.028	1.035 ± 0.0071	1.02 ± 0.079	1.07 ± 0.021
CCc1c(O)cc(C(C)CC)oc1=O (stereo not given) [Germicidin]	1.02 ± 0.014	0.92 ± 0.034	0.965 ± 0.05	0.946 ± 0.16	1.06 ± 0.09
Nc1ccc(S(=O)(=O)NC(=O)c2ccccc2)cc1	1.07 ± 0.12	0.954 ± 0.12	1.11 ± 0.064	0.875 ± 0.15	1.02 ± 0.014
Oc1ccc(OCc2ccccc2)cc1	1.07 ± 0.05	0.975 ± 0.078	0.982 ± 0.017	1 ± 0.17	0.754 ± 0.05
COC(C)c1cccc2nc3c(C(=O)O)cccc3nc12 (stereo not given) [Saphenic acid methylether]	1.03 ± 0.052	1.13 ± 0.028	1.04 ± 0.028	0.907 ± 0.1	1.15 ± 0.14
C#C[C@]1(O)CC[C@H]2[C@@H]3CCc4cc(OC)ccc4[C@H]3CC[C@@]21C	0.952 ± 0.011	1.02 ± 0.021	0.986 ± 0.0085	0.981 ± 0.15	0.944 ± 0.059
CC(C)(C)CC(C)(C)c1ccc(OCCOCC[N+](C)(C)Cc2ccccc2)cc1	1.07 ± 0.028	0.99 ± 0.071	1.05 ± 0.021	0.983 ± 0.081	0.897 ± 0.017
O=C(O)CCNC(=O)c1ccccc1	1.04 ± 0.035	1.035 ± 0.0071	1 ± 0.026	0.972 ± 0.0099	1.005 ± 0.0071
COCCCOc1cc(C[C@@H](C[C@H](NC(=O)OC(C)(C)C)[C@@H]2C[C@@H](C(C)C)C(=O)O2)C(C)C)ccc1OC [Borrelidin derivative (C30H49NO7)]	1.01 ± 0.072	0.995 ± 0.036	0.959 ± 0.025	0.963 ± 0.12	0.9975 ± 0.0035
